Structures are written as SMILES. Results filed as inconclusive are left out. Active and inactive are the calls of the source. Calls come from the whole dose curve; as a rule, active = well fitted curve in the direction sought with a large enough effect in the signal ratio; inconclusive = small, poorly fitted or top-dose-only effect, or a change in a side signal; inactive = no such curve, though single readings can be large or run the other way; the % refers to the signal ratio.

The assay has as its target Follicle-stimulating hormone receptor (Homo sapiens) (UniProt P23945). Briefly: Counterscreen for Agonists of Thyroid Stimulating Hormone Receptor: HTRF Activity in a Follicle Stimulating Hormone Receptor Cell Line. To be noted: HEK293-FSHR cells, 30 min; series mostly up to 91.7 µM. The source says:
NIH Chemical Genomics Center [NCGC] NIH Molecular Libraries Screening Centers Network [MLSCN] MLSCN Grant: 1 X01 MH080680-01 PI Name: Dr. Marvin Gershengorn, NIH NCGC Assay Overview: Confirmation of Thyroid Stimulating Hormone Receptor Agonists TSH is an alpha/beta heterodimeric glycoprotein hormone secreted from the anterior pituitary gland which belongs to the glycoprotein hormone family. The actions of TSH are mediated by a seven-transmembrane receptor, which upon TSH binding couples preferentially to the G-alpha (s) protein (Gs), resulting in activation of adenylate cyclase and increase in cyclic adenosine 3', 5' monophosphate (cAMP). The TSH receptor (THSR) is mainly expressed in thyroid follicular cells and regulates their growth and function. Recombinant TSH is used to activate TSHR in patients with thyroid cancer receiving thyroid hormone suppression therapy and to screen for residual tumor after surgery, but it is expensive and must be administered intramuscularly. An orally active small molecule TSHR agonist would serve as an invaluable research tool for studying TSHR pharmacology and physiology, and would have multiple advantages in therapeutic settings. However, no selective small molecule agonist of the TSH receptor exists, and no small molecule screen for TSHR agonists has ever been reported. In order to confirm specificity of the compounds to the TSHR, a confirmatory assay was conducted on a similar family member, the Follicle Stimulating Hormone (FSH) receptor, transfected into a HEK 293 cell line, using an orthogonal detection technology to measure cAMP stimulation: antibody-based Homogeneous Time Resolved Fluorescence (HTRF).
NCGC Assay Protocol Summary: Homogeneous Time Resolved Fluorescence (HTRF) cAMP Assay. HEK 293 cells stably transfected with a vector containing the FSH receptor and maintained under hygromycin selection were obtained from the laboratory of Dr. Marvin Gershengorn. Compounds were assayed using a HTRF cAMP detection kit (Cisbio) on the FSH receptor transfected cell line. Briefly, 750 cells were plated in 2.5 ul/well of complete media (DMEM containing 10 % FCS, and 100 uM RO 20-1724) in 1536 well solid bottom white plates and 23 nl/well compound in DMSO solution or controls was added. Following 30 minute incubation at room temperature, 2.5 ul/well of labeled d2 cAMP and 2.5 ul/well of anti-cAMP antibody (both diluted 1:20 in lysis buffer) were added to each well using a flying reagent dispenser (Aurora Discovery, San Diego) . Plates were measured using the Envision plate reader (PerkinElmer, Boston, MA) with excitation at 330 nm and emissions of 615 nm and 660 nm. Keywords: Follicle Stimulating hormone FSH, Thyroid-stimulating hormone TSH, TSHR, TSHR agonist, quantitative high throughput screening, qHTS, HTS, probe identification, CNG, cAMP, cyclic nucleotide gated ion channel PubChem
Take `COc1ccc(C2Nc3ccccc3C(=O)N2Cc2ccco2)cc1COc1ccc([N+](=O)[O-])cc1` (stereo unspecified): the call was inactive.
Under `COc1ccc(C(=O)N(Cc2ccco2)Cc2cccs2)c(O)c1` stands “inactive”; under `NC(=O)c1nsc(C(=O)N(CC(=O)NC2CCCC2)Cc2ccc3c(c2)OCO3)c1N`, “inactive”.
Turning to `COc1cc(OC)c(C(=O)N(Cc2ccco2)Cc2cccs2)cc1OC`, the call was inactive.
Under `COc1ccc(C(=O)N(Cc2ccco2)Cc2cccs2)c(OC)c1` stands “inactive”.
The same measure for `CC(NC(=O)COC(=O)c1ccco1)C12CC3CC(CC(C3)C1)C2` (stereo unspecified): “inactive”; for `O=C1C2C3CCCC3=C3CCCC3C2C(=O)N1c1ccc(F)cc1` (stereo unspecified): “inactive”; for `Cc1nn(-c2ccccc2)c(N2CCCC2)c1/C=N/n1cnc2scc(-c3ccccc3)c2c1=O`: “inactive”.
The same measure for `COc1ccc(C(=O)N(Cc2ccco2)Cc2cccs2)cc1`: “inactive”.
For the compound `COc1ccc(C2Nc3cccc(O)c3C(=O)N2Cc2ccccc2)cc1COc1ccc(NC(C)=O)cc1` (stereo unspecified), the outcome was inactive.
In the case of `O=C(COC(=O)C12CC3CC(CC(O)(C3)C1)C2)NCc1ccco1`, the outcome was inactive.
Under `NC(=O)c1nsc(C(=O)N(CC(=O)NCc2ccc3c(c2)OCO3)C2CCCC2)c1N` stands “inactive”; under `O=C1C2C3CCCC3=C3CCCC3C2C(=O)N1c1ccc(Cl)cc1` (stereo unspecified), “inactive”; under `NC(=O)c1nsc(C(=O)N(CC(=O)NCc2ccc3c(c2)OCO3)C2CCCCC2)c1N`, “inactive”.
The same measure for `COc1ccc(C2Nc3ccccc3C(=O)N2Cc2ccco2)cc1COc1ccc(NC(C)=O)cc1` (stereo unspecified): “inactive”; for `CCn1c(=O)c(C(=O)CN2CCCc3ccccc32)c(N)n(Cc2ccccc2)c1=O`: “inactive”.
Take `O=C1C2C3CCCC3=C3CCCC3C2C(=O)N1c1ccccc1Cl` (stereo unspecified): the compound was called inactive.
Under `O=c1c2c(-c3ccccc3)csc2ncn1/N=C/c1cn(-c2ccccc2)nc1-c1cccs1` stands “inactive”.
Under `O=C1C2C3CCCC3=C3CCCC3C2C(=O)N1c1cccc(Cl)c1` (stereo unspecified) stands “inactive”; under `O=C(COC(=O)C12CC3CC(CC(Br)(C3)C1)C2)NCc1ccco1`, “inactive”.
Under `O=C(COC(=O)C12CC3CC(CC(Cl)(C3)C1)C2)NCc1ccco1` stands “inactive”; under `O=C(COC(=O)C12CC3CC(CC(C3)C1)C2)NCc1ccco1`, “inactive”; under `O=C(COC(=O)C12CC3CC(CC(C3)C1)C2)NCC1CCCO1` (stereo unspecified), “inactive”.
For `COc1ccc(C2Nc3ccccc3C(=O)N2Cc2ccco2)cc1COc1c(C)cccc1C` (stereo unspecified), the outcome was inactive.
Under `O=C1CC(c2ccccc2)CC2=C1C(c1ccco1)n1nc(C(F)(F)F)nc1N2` (stereo unspecified) stands “inactive”; under `Cc1sc2ncn(/N=C/c3cn(-c4ccccc4)nc3-c3ccccc3)c(=O)c2c1C`, “inactive”.

The values are drawn from PubChem BioAssay AID1403 (National Center for Advancing Translational Sciences (NCATS), 2008).
